Structures are written as SMILES. Records with an inconclusive call do not appear. Unmarked numbers belong to inactive results. The source made the active and inactive calls. Calls come from the whole dose curve; as a rule, active = well fitted activation curve with a large enough effect; inconclusive = small, poorly fitted or top-dose-only effect; inactive = no such curve, though single readings can be large or run the other way.
Potency is the fitted concentration of half-maximal effect.

A short description of this assay: qHTS Assay for Identifying a Potential Treatment of Ataxia-Telangiectasia: Hit Validation. For activity change, positive = activation: 0% is about no effect.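 Note: phospho-KAP1 level by AlphaLISA as a proxy for ATM-like kinase activity.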 As to conditions: Ataxia-telangiectasia cell-based hit validation qHTS, in ATM-null A-T patient fibroblasts; series mostly up to 76.9 µM; activity change, positive = activation: at the top concentration. The method, boiled down:
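hTERT-immortalized A-T patient fibroblasts (F2112) were dosed at up to 76.7 uM final for 60 min at 37C. After a further 30 min incubation, cells were lysed, and phospho-KAP1 was detected by AlphaLISA after 6 hr at 25C.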
In general terms: qHTS replaces the single test concentration by a dilution series.
Consider `CCOc1cccc(/C=C/c2ccc3cccc(O)c3n2)c1OC`, for which the Potency is 32.8 µM (active). In the case of `CCOC(=O)NC(C(Cl)(Cl)Cl)S(=O)(=O)c1ccccc1` (configuration not stated), the Potency is 41.2 µM (active). Consider `O=C(C[n+]1ccc2c(c1)nnn2-c1ccccc1)c1ccc(Cl)cc1`, for which the “activity change, positive = activation” value was 6.83%. `C=CCC(CC)C(=O)NC(=O)N1CCCc2ccccc21` (configuration not stated): the “activity change, positive = activation” value is 1.61%.

Consider `Cn1c(=O)oc2cc(S(=O)(=O)N3CCc4ccccc43)ccc21`, for which the “activity change, positive = activation” value was 18.5%. Consider `O=C(NCCCN1CCOCC1)c1ccc2c(c1)N(Cc1cccc(F)c1)C(=O)c1ccccc1S2`, for which the Potency is 7.33 µM (active). Same read-out and setting: the figure for `Cc1oc2c(c(C)cc3oc(=O)c(CC(=O)NCC(=O)NCC(=O)O)c(C)c32)c1C` is 32.8 µM (active). `CN(C)C(=O)CN(C)S(=O)(=O)c1ccc(Cl)cc1`: the “activity change, positive = activation” value was -10.1%. Consider `COc1ccc(-n2c(C)cc(=O)[nH]c2=O)cc1`, for which the “activity change, positive = activation” value was 4.86%. Same read-out and setting: the figure for `C=Cc1c(C)c2cc3[nH]c(cc4nc(cc5nc(cc1[nH]2)C(C)=C5CCC(=O)O)C(CCC(=O)O)=C4C)c(C)c3C=C` is 21.5%. Take `O=[N+]([O-])c1ccc(F)cc1F`: the Potency was 29.2 µM (active). Take `CNC(=O)c1ccc(-c2sc3nc(N4CCOCC4)c4c(c3c2N)CC(C)(C)OC4)o1`: the Potency was 29.2 µM (active).

As for `CC1CC(C)CN(S(=O)(=O)c2ccc(C(=O)NCCCn3ccnc3)cc2)C1` (configuration not stated), the “activity change, positive = activation” value is -8.33%. `COC1=C(N)C(=O)c2nc(-c3nc(C(=O)O)c(C)c(-c4ccc(OC)c(OC)c4O)c3N)ccc2C1=O`: the “activity change, positive = activation” value is 8.68%.

For the compound `CC(C)(C)n1nc2c(c1NC(=O)C1CC(=O)N(c3ccc(Cl)cc3)C1)CS(=O)(=O)C2` (configuration not stated), the “activity change, positive = activation” value was 3.47%. Consider `O=C(OCCc1cc2ccccc2c(=O)o1)c1cccc(Br)c1`, for which the “activity change, positive = activation” value is -10%. On to `COc1ccc2c(c1)cc(C(=O)N[C@H](C(=O)N1CCC(C(=O)O)CC1)C(C)C)n2C`, for which the “activity change, positive = activation” value is 1.2%. Consider `C=CCSc1nc2ccccc2n1C(=O)/C=C/c1cc(OC)c(OC)c(OC)c1`, for which the Potency was 26 µM (active). As to `CC(C)(CN1CCN(c2ccccc2)CC1)NS(=O)(=O)c1ccccc1`, the “activity change, positive = activation” value was -6.25%. On to `CCOC(=O)C1=C(O)C(=O)N(Cc2ccccc2)C1`, for which the “activity change, positive = activation” value was -8.74%. Consider `CCOc1ccc(C(=O)NC(=S)Nc2cccnc2)cc1[N+](=O)[O-]`, for which the “activity change, positive = activation” value is 19.7%. On the same count and under the same terms, the figure for `COC(=O)Cn1ccc2cc(S(=O)(=O)N3CCCCC3)ccc21` is 1.2%.

Consider `CC12CCC(C(=O)NNc3ccc([N+](=O)[O-])cc3)(OC1=O)C2(C)C` (configuration not stated), for which the “activity change, positive = activation” value is -1.04%. In the case of `CCC(C)Nc1nc(N)c([N+](=O)[O-])c(NCCO)n1` (configuration not stated), the “activity change, positive = activation” value is -4.55%. For `CCn1c2ccccc2c2c3ncc4cccn4c3ccc21`, the Potency was 46.3 µM (active). With `CC(O)[C@H]1CNC(=O)C(=O)N1CC1(c2ccccc2)CC1` (some centres not stated), the “activity change, positive = activation” value is 3.82%. Same read-out and setting: the figure for `CCC(C)NC(=O)c1cn(CCOC)c(=O)c2c1c1ccccc1n2C` (configuration not stated) is -18.9%. `COc1ccc(CCNC(=O)C2CCN(S(=O)(=O)c3ccc(OC)c(OC)c3)CC2)cc1OC`: the “activity change, positive = activation” value was 0.803%.

As for `CCOC(=O)Cn1c(-c2ccccc2)cc(SC)c(C#N)c1=O`, the “activity change, positive = activation” value is -6.94%. The same measure, in the same setting: then `CC(=O)Nc1ccc(NC2=C(Cl)C(=O)c3ccccc3C2=O)cc1`, with 3.61%; and `O=C(Nc1cccc([N+](=O)[O-])c1)N1CCCc2ccccc21`, with -2.8%; and `CCC[C@H]1CCCC/C=C\CCCC(=O)OCCN1C(=O)OC(C)(C)C`, with -8.68%. For the compound `CCN(CC)c1ccc2c(Cl)c(Br)c(=O)oc2c1`, the Potency is 36.8 µM (active).

Turning to `Cc1cc2c(c(=O)o1)C(CCC1CCCCC1)C(C#N)=C(N)O2` (configuration not stated), the “activity change, positive = activation” value is 19.3%. Turning to `CCn1nc(C)c(CNC(=O)c2cc(COc3ccc(F)cc3Cl)on2)c1C`, the “activity change, positive = activation” value is 0%. For `Fc1ccc(C2=NOC(c3nnc(-c4ccccc4)o3)C2)cc1` (configuration not stated), the “activity change, positive = activation” value is 0.803%.

Take `CNC(=O)Cc1csc2ccc(C)cc12`: the “activity change, positive = activation” value is -17%.

For the origin of these results see PubChem BioAssay AID493192 (National Center for Advancing Translational Sciences (NCATS), 2011).
